Reference: ChEMBL document CHEMBL3988442, “University of Dundee, Small-Polar-MMV Screening Library” (2021)
The whole screen tested about 38,000 compounds, of which about 1,200 (3.2%) showed an effect of 50% or more. The median lay at about -58%. Shown is part of a subset that was picked to be rich in strong results.

tested on: Plasmodium falciparum; experiment: Calibr Malaria Delayed Death Assay SOP; format: functional, organism-based; design: scale not given: in the data most compounds retested in dose-response had high values; settings: concentration 4.99e-06 (unit not given; other assays of the set use mol/L)

Structure (SMILES)	Percent Effect [%]
Cc1nc(CN2CCCC(NCCc3ccccc3Cl)C2)no1 (stereo not given)	81.78
CO[C@@H]1CCN(Cc2ccccn2)[C@@H]2CN(Cc3ccco3)C[C@@H]21.O=C(O)C(F)(F)F.O=C(O)C(F)(F)F.O=C(O)C(F)(F)F	81.61
Cn1cc(CCNC(=O)c2cc3ccccc3nc2N2CCCC2)cn1	-91.24
Fc1cnc(N2C[C@H]3CCC[C@@]3(COc3ccccn3)C2)nc1.O=C(O)C(F)(F)F.O=C(O)C(F)(F)F	3.485
CN(C)CCN(Cc1ccc(C(F)(F)F)cc1)C(=O)c1cc[nH]n1	33.3
Cc1nnc(C2CCN(C(=O)c3ccsc3)CC2)s1	-17.33
CC(Cn1cccn1)NCc1nc(-c2cccs2)no1 (stereo not given)	-237.8
Cc1cccc(NC(=O)N2CC(C(=O)NC(C)C)C3(CCOCC3)C2)c1 (stereo not given)	-4.046
Cc1cccc(C)c1OC1CN(C(=O)C2CC(=O)N(C(C)(C)C)C2)C1 (stereo not given)	-9.651
COc1cccc(N2CCC(CNCc3cccc(C#N)c3)C2)c1 (stereo not given)	-60.34
O=S(=O)(NCC1CCN(CCN2CCOCC2)C1)c1ccccc1F (stereo not given)	-18.99
Cc1ccc(CN2CC[C@H]3CO[C@H](CN(C)Cc4ccco4)[C@H]3C2)s1.O=C(O)C(F)(F)F.O=C(O)C(F)(F)F	57.63
NC(=O)C(NC(=O)COC1CCCC1)c1ccccc1 (stereo not given)	-14.18
OCc1cccc(CNCc2cccc3c2OCCO3)c1	41.91
Cc1c(Cl)cccc1S(=O)(=O)N1CCC2(CC1)OCCS2	-126
Cc1cnn(CCNCC(O)c2ccc(C(F)(F)F)cc2)c1 (stereo not given)	71.82
COc1ccc(C(C)NCc2ccc(OC)c(OC)c2OC)cc1F.Cl (stereo not given)	34.25
N#Cc1cccnc1OC1CCN(S(=O)(=O)c2ccc(F)c(Cl)c2)CC1	-120.1
COc1c(C)cnc(CN(C)C(=O)c2ccccc2O)c1C	-65.02
Cn1ncc(C(=O)O)c1C(=O)Nc1nc2ccccc2s1	-36.51
COc1cc(F)ccc1C(C(=O)O)N(C)CCN1CCCC1 (stereo not given)	71.25
CC(C)OCCCNC(=O)c1cccnc1N1CCOCC1	-113.7
CC(=O)NCCC1CCCCN1S(=O)(=O)c1cccc(C#N)c1 (stereo not given)	-38.39
CCc1oc(C(=O)N[C@@H]2c3ccccc3C[C@@H]2O)cc1CN1CCCC1	-27.56
Cn1cnc2nc3n(c2c1=O)CCC3	-114.6

Structure (SMILES)	Percent Effect [%]
Cc1nc(N2CCCC2)nc2c1CCN(C(=O)NC(C)C)CC2	3.788
Cc1nc(C)c(C(=O)Nc2cnn(CC(=O)NC3CCCC3)c2)s1	-124.2
Cc1ccsc1C(O)CNC(=O)Cc1ccc(F)cc1 (stereo not given)	-29.72
O=C(O)C(F)(F)F.O=C(O)C(F)(F)F.c1cncc(N2CCCC3(CCN(CCN4CCCC4)CC3)C2)c1	91.95
Cl.c1cc(OCc2ccc3c(c2)OCO3)ccc1CNC1CC1	-194.6
Cc1cc(C)c(CNC(=O)C(C)Oc2ccccc2F)c(=O)[nH]1 (stereo not given)	-101.9
Cc1noc([C@H]2COC[C@H]3CN(C(=O)Cc4cccs4)C[C@H]32)n1	-60.46
CC(NCc1ccncc1)c1cc2c(cc1Br)OCCO2 (stereo not given)	7.247
CN(CC1CCCN1C)c1nccc(C2CCCC2)n1 (stereo not given)	7.396
Cc1cc(C[C@@H]2CCC[C@H]2NCc2ccccc2F)on1.O=C(O)CC(O)(CC(=O)O)C(=O)O	-9.902
NC1(C(=O)NCC2CCCN(Cc3ccccc3F)C2)CCCC1 (stereo not given)	85.42
CN(Cc1cccc(F)c1)C(=O)CN1CCOC(Cn2cncn2)C1 (stereo not given)	-118.2
O=C(NCc1cccnc1)C1=NN(c2ccccc2)C(=O)CN1	39.33
N[C@H]1CN(C(=O)c2ccc(Cl)cc2O)C[C@@H]1C1CC1	32.78
Cc1cccc(C(=O)NCC2CCS(=O)(=O)C2)n1 (stereo not given)	-33.59
Fc1ccc(C2(CNCCc3cccs3)CCOC2)cc1 (stereo not given)	43.71
COCCNC(=O)Cn1c(-c2ccc(Cl)cc2)nc(C)c(CCO)c1=O	-30.51
COc1c(C)cnc(CN(C)C2CCCCC2)c1C	76.34
FC(F)(F)c1cccc(OC2CCN(Cc3c[nH]cn3)CC2)c1	48.24
COc1cccc(C2CCCN2C(=O)NCCCn2cccn2)c1 (stereo not given)	-100.5
COc1ccc(OC)c(Nc2nc3c(C)nn(C)c3c(=O)n2C)c1	-88.36
COc1ccccc1OC1CCN(Cc2ccc(N(C)C)nc2)CC1	-79.91
I.c1ccc(Sc2ccc3c(c2)OCO3)c(CNC2=NCCN2)c1	83.34
CC(C)(O)CSCCNCc1ccc(Cl)c2cccnc12	66.02
COCCN1C[C@@H]2[C@@H](OC)CCN(Cc3ccncc3)[C@@H]2C1.O=C(O)C(F)(F)F.O=C(O)C(F)(F)F.O=C(O)C(F)(F)F	24.39

Structure (SMILES)	Percent Effect [%]
C1CCC(c2nc3c(c(N4CCN5CCCC5C4)n2)CCNCC3)C1 (stereo not given)	77.28
COc1ccc2c(c1)C(NCCc1c(C)noc1C)CCCO2 (stereo not given)	29.88
Fc1cccnc1N1CCCC(c2nccs2)C1 (stereo not given)	-23.64
Cc1ccc(C(CNCc2ncc[nH]2)N2CCOCC2)s1 (stereo not given)	32.72
CC(C)CNC(=O)N1C[C@H]2C[C@H](C(=O)NCc3ccccc3)[C@@H](C1)O2	-25.06
Cc1nc(-c2cccc(N3CCC(N4CCCC(C#N)C4)CC3)c2)cs1 (stereo not given)	-24.98
Cc1noc(C)c1CN1C[C@H]2CNC[C@H]2C1	5.878
CC1CCCCN1CCNC(=O)c1ccn(-c2cccc(F)c2)n1 (stereo not given)	62.87
COCC(=O)N1CCC2(CC1)CN(c1ccccn1)CCO2.O=C(O)C(F)(F)F	-99.25
Cl.Cl.O[C@@H]1C[C@@](CNCc2ccc(Cl)cc2)(COc2cccnc2)C[C@@H]1O	70.01
COc1c(C)cnc(CN2CCn3c(nnc3C(C)C)C2)c1C	-75.36
CN1CCCN(c2nccc(-c3c[nH]nc3-c3ccncc3)n2)CC1	65.32
Cl.c1cc(CNCc2ccnc(N3CCOCC3)c2)c2c(c1)OCO2	-34.78
Oc1ccccc1CN1CCCCCC1c1cccs1 (stereo not given)	-50.57
O=S(=O)(Cc1cccc(F)c1)NCC(O)Cc1ccccc1 (stereo not given)	-87.6
CCN(Cc1nc(COC)no1)C(=O)CCn1c(C)cc2ccccc21	5.524
COc1ccc(NC2CCCN(Cc3cnc(N(C)C)s3)C2)cc1OC (stereo not given)	-57.98
CC1CCN(CCCNS(=O)(=O)c2cccc(F)c2)CC1.Cl	53.06
O=C(CCNS(=O)(=O)c1ccccc1F)NCc1ccoc1	-33.2
O=C(c1cccc2c1OCCO2)N1CCCC(n2cccn2)C1 (stereo not given)	-57.7
Cc1cnn(C2CCCN(C(=O)c3ccc(-n4ccnc4)cc3)C2)c1 (stereo not given)	-131.1
CC(C)c1nn(C)c(N(C)C)c1CNCC(O)c1cccc(F)c1 (stereo not given)	28.02
Cc1cc(CN2CCN(C(=O)C(C(C)C)n3cncn3)CC2)no1 (stereo not given)	-20.49
O=C(CCc1ccco1)N1CCC(Oc2ccccc2)(C(=O)O)CC1	-48.84
O=S1(=O)CCC(CNS(=O)(=O)N2CCc3ccccc3C2)C1 (stereo not given)	-112.5

Structure (SMILES)	Percent Effect [%]
Cc1ccc(CN2CCC3(CCCN(Cc4ccc(F)c(F)c4)C3)C2)o1 (stereo not given)	25.14
c1cc(CNCc2ccnc(N3CCCC3)c2)c2c(c1)OCO2	-28.94
CC(C)OC[C@H]1CCC[C@]12CN(C(=O)C1CCOCC1)CCO2	-62.83
COc1cccc(CNc2cc(C)nc(-c3ccncc3)n2)c1OC	88.78
Cc1nn(C)c(N2CCOCC2)c1CNCc1cccnc1	-102.1
COCC(=O)Nc1ccnn1-c1ccc(Cl)cc1	67.79
CCn1cc(NC(=O)C2CCN(Cc3ccccc3)CC2)cn1	-64.73
CC(C)(C)c1nc(CN2CCOC(Cn3cncn3)C2)cs1 (stereo not given)	-89.29
CCc1nnc(CN2CCN(c3cccc(OC)c3)C(=O)C2)o1	-165.5
O=S(=O)(NCC(c1ccsc1)N1CCCCCC1)c1cccs1 (stereo not given)	84.95
CN(C)C(=O)c1nn(C)c2c1CN(Cc1ccoc1)C2	-66.64
Cn1ccnc1CNC1CCCOc2c1ccc1ccccc21 (stereo not given)	76.31
CCOc1ccc(S(=O)(=O)N(CCOC)Cc2ccncc2)cc1F	-28.24
COC1CN(C(=O)NCC(N)=O)CCC(=O)N(C)c2ccccc21 (stereo not given)	-44.55
OC[C@@H]1CCCN1c1nccc(-c2c[nH]nc2-c2ccncc2)n1	66.81
COc1ccc(CCNCc2ccco2)cc1OC	3.158
COc1ncc(C2(O)CCN(Cc3cc(F)ccc3F)CC2)c(OC)n1.Cl	-42.34
COc1cc(CCC(=O)NC2CCCN(C)C2)ccc1OCC(F)(F)F (stereo not given)	27.9
CCOCC1CCN(C(=O)Nc2ccc3c(c2)CCCO3)C1 (stereo not given)	-56.87
CCOCC1CN(C(=O)N2CCCC2)Cc2cnn(CC)c21 (stereo not given)	-92.45
O=C(c1ccnc(CC2COc3ccccc3C2)c1)N1CCCC1 (stereo not given)	-41.96
Cc1cc(NS(=O)(=O)c2cccs2)ccc1-n1cccc1C(=O)O	-24.74
CCSc1nnc([C@@H](N)CC(C)C)o1.Cl	-105.7
Cn1ccnc1-c1cn(CCCc2nnc(N)s2)nn1	-41.76
c1cnc(-c2nc(C3CCOC3)no2)cn1 (stereo not given)	-46.11
